Reference: the supplement of paper PMC6555819

The sequences below were run on VDR:RXRa (NR concentration 270 nM, RXRa partner concentration 90 nM) (assay: PBM binding z-score (relative to random genomic background probes); higher = stronger binding; sequences stand for … in GC…GCGATTGACAGCGTAGAATGAAGG).
Method: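 Protein-binding microarray (Agilent 4x180K custom design, double-stranded 60-nt probes: 5' GC cap, 34-nt variable region, 24-nt constant primer region; full probe sequence given). Purified or IVT nuclear receptor:RXRα heterodimers (3:1 NR:RXRα, mostly 270:90 nM) or homodimers were incubated for 1 h in PBS with 2% milk and no ligand, then detected with Alexa488 antibodies. Fluorescence from o1-orientation probes (~5 replicates averaged) was converted to z-scores against 500 random hg19 background probes. Variable regions are seed direct-repeat (DR0–DR5) sites, all their single-nucleotide variants and half-site ablations.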

Sequence	PBM binding z-score
TAGCCTAGGTCATGCGGTCCAGTATAGTGTCGGC	4.75
TCATATAGGTAAAACGTGAAAGTCGGTGTGGTAA	0.783
ACAGACAGGTGAGTGAAGATAACTCAGCTGGACG	-0.413
CAAACTAGGTCAAAGGTCCAAGTCGAGCCAACCA	3.41
GCAGACAGGTGAAACGCAGGTAACTCACGGTGGC	-0.56
CCGTACGGGTCACTCCAGGTTATAGCATCGGAGT	4.39
TAGGCTAGGTCATGGGCCAGTATACCACGCGAAC	1.98
TCATATAGGAAAACAGGTGAAAGTCCGTAAGTTA	1
AGAAGGAGGTTACCAAAGATCAGGGAAACGCTTG	0.838
ATATGTAGGTTAAGGGACATTCAGGTTGGTTCGC	1.07
TCTAACAGGCCAGAGGGTCACTCAAGAGGTACGG	1.76
AGAATGAGGTTAAGAGCAGGGAAACAGAATACAT	0.967
CCTTACGGGTCACGAGGTTATTGCACGACGAGCG	5.3
TAACCTAGGTCATTCAGGGGCCAGTATAGAAAGC	4.03
GCTAGTTGGTCAGAAAAAGGTCACACACCGGTCG	3.77
GAACCAAGGTGAATAGGTCGTTGATGAGTAGGCG	0.843
CCAGACAGGTGACAAGGTAACTCAGCCTCGATTA	0.0377
TAGCCTAGGTCATGGGCCAGCATACCACGCGAAC	1.68
ATCGAAAGGTCGAGGGGAGTATAGAGAAAGGGAA	2.67
CGGCAAAGTTCAACTAAGGTAACGTAAAGCACGC	4.67

Sequence	PBM binding z-score
CCTACTGGGCCATCAGGTCAATGATATCAACGTT	1.4
ACTAGCAGGCCAAGTTTGGGTCACTCTAACAAAG	0.395
ATAATGAGGTTAAGATCAGGGAAACAGAATACAT	1.6
ACTATTAGTTGAGACGAGGTCAACCGATAGGTTG	4.47
TCTCGGAGGACACGACAGGTCAGAGCTCGACATC	0.875
TAGCCTAGGTCATCGGCCAGTATACCACGCGAAC	2.15
CGTCCAAGCTCATAGGAGGTCAGTGAAGACAGAT	1.69
TCTATTAATTGATTAGGGCAACCGAAACAGCGGA	0.405
TCTCGGAGGACCCGAAAGGTCAGAGCTCGACATC	2.45
CTTACTGGGCCACGAAAGGTCATTGATTCAGTGA	4.64
CCGACTGGGGCATAAGGTTTCCATAAGCCAGCCC	-0.182
TCATAAAGGTAAAAGGTGAAAGTCGGTGTGGTAA	1.89
GATACAGGGTCAGCTAGAGGCCATAGTATGGAAA	4.05
TCTAGTTGTTCACGGAGGTCACACACGACGGGTA	4.1
GCACACAGGTGAAACGCAGGTAACTCAGGGTGGC	-0.336
TCTAGCAGGCCAGAGGGTCGCTCAAGAGGTACGG	-0.181
ATCGAAAGGTCGAGGTGAGTATGGAGAAAGGGAA	2.59
CAAACTAGGTCACGAAAGGTCAAAGTCGAATGAC	6.91
GCTTGAAGATCAAGGTTAAGAAAGACTAAGCTAA	0.0982
GCGACTGGGGCAAAGCATGTTACCATAAGGTTGG	-0.497
